Measured values: PubChem BioAssay (NCI)
This is part of a sample that, as a whole, favours compounds with a hit. Of some 79,000 tested, about 15% had one in any assay. A number with no mark means an inactive call. Activity calls are given as the source filed them. Cut-off read from the data, not from the text of the source: active = growth inhibition above about 70%; inactive = the rest.

Columns and labels:
[1] = NCI Yeast Anticancer Drug Screen. Data for the rad52 strain (AID 147);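 note: 0% = growth of vehicle-treated control cultures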; conditions: S. cerevisiae rad52 mutant growth inhibition, hits give high values
Procedure, shortened: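 Measured: yeast growth inhibition. System: strain with a defined DNA damage repair alteration. Reference: vehicle-treated control cultures.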

[2] = NCI Yeast Anticancer Drug Screen. Data for the wt1 strain (AID 149);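 note: 0% = growth of vehicle-treated wt1 cultures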; conditions: S. cerevisiae wt1 strain (SPY 50644) growth inhibition, hits give high values
Procedure, shortened: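 wt1 yeast, compound-treated; % growth inhibition vs vehicle control.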

[3] = NCI Yeast Anticancer Drug Screen. Data for the rad50EPP+ strain (AID 151);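 note: 0% = growth of vehicle-treated control cultures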; conditions: S. cerevisiae rad50 mutant strain, hits give high values
Procedure, shortened: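 One strain with a rad50 alteration (rad50EPP+) was compound-treated, its growth then compared to that of vehicle controls.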

[4] = NCI Yeast Anticancer Drug Screen. Data for the rad50 strain (AID 155);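 note: 0% = growth of vehicle-only cultures of the same strain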; conditions: S. cerevisiae rad50 strain growth inhibition, hits give high values
Procedure, shortened: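 Genetically altered yeast (DNA repair pathway); compound treatment; growth inhibition vs vehicle ctrl.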

[5] = NCI Yeast Anticancer Drug Screen. Data for the mec2-1 strain (AID 157); conditions: S. cerevisiae mec2-1 strain, hits give high values
Procedure, shortened: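 Test agents were screened against the mec2-1 yeast strain, with defined DNA repair or cell cycle alteration. Growth was scored as inhibition against vehicle-only controls.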

[6] = NCI Yeast Anticancer Drug Screen. Data for the rad14 strain (AID 159);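 note: 0% = growth of vehicle-treated control cultures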; conditions: S. cerevisiae rad14 strain growth inhibition, hits give high values
Procedure, shortened: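 Test compounds were applied to a repair-deficient yeast strain. Its growth was then compared with that of cultures given vehicle alone, and inhibition was expressed relative to those controls.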

[7] = NCI Yeast Anticancer Drug Screen. Data for the sgs1 mgt1 strain (AID 161);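 note: 0% = growth of cultures given vehicle only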; conditions: S. cerevisiae sgs1 mgt1 strain, hits give high values
Procedure, shortened: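 Mutant yeast exposed to compound; growth scored against vehicle-only wells.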

[8] = NCI Yeast Anticancer Drug Screen. Data for the CLN2oe strain (AID 163);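 note: 0% = growth of vehicle-only control cultures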; conditions: S. cerevisiae CLN2oe strain, hits give high values
Procedure, shortened: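 Here, growth inhibition in a cell-cycle-altered yeast strain after compound exposure was quantified against vehicle control growth.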

[9] = NCI Yeast Anticancer Drug Screen. Data for the cln2 rad14 strain (AID 165);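 note: 0% = growth equal to vehicle treated cultures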; conditions: S. cerevisiae cln2 rad14 strain, hits give high values
Procedure, shortened: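 Growth of compound-exposed yeast (cln2 rad14 genotype) measured and expressed as inhibition relative to vehicle.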

[10] = NCI Yeast Anticancer Drug Screen. Data for the bub3 strain (AID 167); conditions: S. cerevisiae bub3 mutant strain, hits give high values
Procedure, shortened: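 Yeast carrying a defined mutation is treated with each compound, and growth is compared with that of vehicle-exposed cells to give inhibition.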

[11] = NCI Yeast Anticancer Drug Screen. Data for the wt2 strain (AID 169);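 note: 0% = growth of vehicle-treated yeast cultures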; conditions: S. cerevisiae wt2 strain growth inhibition, hits give high values
Procedure, shortened: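 Genetically defined yeast strains from a DNA-repair/cell-cycle panel were used. Compound-exposed yeast growth was measured, and the inhibition was calculated relative to vehicle treatment.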

[12] = NCI Yeast Anticancer Drug Screen. Data for the sgs1 strain (AID 173);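 note: 0% = growth of vehicle-only control cultures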; conditions: S. cerevisiae sgs1 mutant, hits give high values
Procedure, shortened: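 Relative growth inhibition, referenced to vehicle, was determined in a yeast strain with a defined alteration affecting DNA damage repair or cell cycle control after compound exposure.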

[13] = NCI Yeast Anticancer Drug Screen. Data for the mlh1 rad18 strain (AID 175); conditions: S. cerevisiae mlh1 rad18 strain growth inhibition, hits give high values
Procedure, shortened: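 In this whole-cell yeast screen, a strain with altered DNA damage repair is challenged with compound, and its growth is measured against matched vehicle-treated controls.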

[14] = NCI Yeast Anticancer Drug Screen. Data for the rad18 strain (AID 177); conditions: S. cerevisiae rad18 mutant growth inhibition, hits give high values
Procedure, shortened: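 Screen uses a yeast strain with a defined lesion in DNA damage repair; compound effect is read as loss of growth compared to untreated vehicle cultures.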

[15] = NCI Yeast Anticancer Drug Screen. Data for the mlh1 strain (AID 171);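 note: 0% = growth of vehicle-treated control cultures of the same strain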; conditions: S. cerevisiae mlh1 strain growth inhibition, hits give high values
Procedure, shortened: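 Here the genetically defined yeast mutant is grown with each compound, and the extent to which its growth falls below that of vehicle-exposed cells is reported.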

[16] = at 5.0 µM (retest, dose inferred, filed as 0.5)
[17] = at 50.0 µM (retest, dose inferred, filed as 5.0)

In the case of `O=C(N/N=C\c1c(Cl)cccc1Cl)N/N=C/c1c(Cl)cccc1Cl`, the growth inhibition ([1]; at 1.2 µM) is reported as 14%, the growth inhibition ([1]; at 3.7 µM) is reported as 14% and the growth inhibition ([1]; at 11.0 µM) is reported as 23%. It also gave a growth inhibition ([1]; at 33.0 µM) of 22%, a growth inhibition ([1]; at 100.0 µM) of 25% and a growth inhibition ([2]; at 1.2 µM) of -2%. For the same compound, the growth inhibition ([2]; at 3.7 µM) was 8%, the growth inhibition ([2]; at 11.0 µM) was 4% and the growth inhibition ([2]; at 33.0 µM) was 17%. For the same compound, the growth inhibition ([2]; at 100.0 µM) was 29%, the growth inhibition ([3]; at 1.2 µM) was 7% and the growth inhibition ([3]; at 3.7 µM) was 19%. The growth inhibition ([3]; at 11.0 µM) was 10%, the growth inhibition ([3]; at 33.0 µM) was 2% and the growth inhibition ([3]; at 100.0 µM) was 5%. It also gave a growth inhibition ([4]; at 1.2 µM) of 14%, a growth inhibition ([4]; at 3.7 µM) of 12% and a growth inhibition [4, 16] of 30%. For the same compound, the growth inhibition ([4]; at 11.0 µM) was 21%, the growth inhibition ([4]; at 33.0 µM) was 14% and the growth inhibition [4, 17] was 97% (active). For the same compound, the growth inhibition ([4]; at 50.0 µM) was -7.7%, the growth inhibition ([4]; at 100.0 µM) was 5% and the growth inhibition ([5]; at 1.2 µM) was 21%. For the same compound, the growth inhibition ([5]; at 3.7 µM) was 25%, the growth inhibition [5, 16] was 35% and the growth inhibition ([5]; at 11.0 µM) was 12%. For the same compound, the growth inhibition ([5]; at 33.0 µM) was 0%, the growth inhibition [5, 17] was 98% (active) and the growth inhibition ([5]; at 50.0 µM) was -13.8%. It also gave a growth inhibition ([5]; at 100.0 µM) of 3%, a growth inhibition ([6]; at 1.2 µM) of -4% and a growth inhibition ([6]; at 3.7 µM) of -21%. It also gave a growth inhibition ([6]; at 11.0 µM) of 8%, a growth inhibition ([6]; at 33.0 µM) of -7% and a growth inhibition ([6]; at 100.0 µM) of -12%. The growth inhibition [7, 16] was -13%, the growth inhibition [7, 17] was 29% and the growth inhibition ([7]; at 50.0 µM) was 9.15%. It also gave a growth inhibition ([8]; at 1.2 µM) of -8%, a growth inhibition ([8]; at 3.7 µM) of -12% and a growth inhibition ([8]; at 11.0 µM) of -21%. The growth inhibition ([8]; at 33.0 µM) was -8%, the growth inhibition ([8]; at 100.0 µM) was -10% and the growth inhibition [9, 16] was 49%. For the same compound, the growth inhibition [9, 17] was 70% (active), the growth inhibition ([9]; at 50.0 µM) was 13.7% and the growth inhibition ([10]; at 1.2 µM) was 6%. For the same compound, the growth inhibition ([10]; at 3.7 µM) was 11%, the growth inhibition [10, 16] was 36% and the growth inhibition ([10]; at 11.0 µM) was -3%. It also gave a growth inhibition ([10]; at 33.0 µM) of 0%, a growth inhibition [10, 17] of 58% and a growth inhibition ([10]; at 50.0 µM) of 12.2%. It also gave a growth inhibition ([10]; at 100.0 µM) of 1%, a growth inhibition ([11]; at 1.2 µM) of 11% and a growth inhibition ([11]; at 3.7 µM) of 7%. The growth inhibition ([11]; at 11.0 µM) was 7%, the growth inhibition ([11]; at 33.0 µM) was -3% and the growth inhibition ([11]; at 100.0 µM) was 17%. The growth inhibition ([12]; at 1.2 µM) was 8%, the growth inhibition ([12]; at 3.7 µM) was 1% and the growth inhibition ([12]; at 11.0 µM) was 19%. The growth inhibition ([12]; at 33.0 µM) was 10%, the growth inhibition ([12]; at 100.0 µM) was 5% and the growth inhibition [13, 16] was 38%. For the same compound, the growth inhibition [13, 17] was 88% (active), the growth inhibition ([13]; at 50.0 µM) was 55.9% and the growth inhibition ([14]; at 1.2 µM) was -10%. The growth inhibition ([14]; at 3.7 µM) was 1%, the growth inhibition ([14]; at 11.0 µM) was -11% and the growth inhibition ([14]; at 33.0 µM) was -10%. It also gave a growth inhibition ([14]; at 100.0 µM) of -13%.
For `Clc1nc(C(Cl)Cl)nc2sc3c(c12)CCCC3`, the growth inhibition ([1]; at 1.2 µM) was 10%, the growth inhibition ([1]; at 3.7 µM) was 11% and the growth inhibition ([1]; at 11.0 µM) was 14%. The growth inhibition ([1]; at 33.0 µM) was 26%, the growth inhibition ([1]; at 100.0 µM) was 54% and the growth inhibition ([2]; at 1.2 µM) was 2%. The growth inhibition ([2]; at 3.7 µM) was 4%, the growth inhibition ([2]; at 11.0 µM) was 5% and the growth inhibition ([2]; at 33.0 µM) was 21%. The growth inhibition ([2]; at 100.0 µM) was 56%, the growth inhibition ([3]; at 1.2 µM) was 1% and the growth inhibition ([3]; at 3.7 µM) was 0%. It also gave a growth inhibition ([3]; at 11.0 µM) of 1%, a growth inhibition ([3]; at 33.0 µM) of 0% and a growth inhibition ([3]; at 100.0 µM) of -2%. For the same compound, the growth inhibition ([4]; at 1.2 µM) was 6%, the growth inhibition ([4]; at 3.7 µM) was -1% and the growth inhibition [4, 16] was 28%. The growth inhibition ([4]; at 11.0 µM) was 1%, the growth inhibition ([4]; at 33.0 µM) was 31% and the growth inhibition [4, 17] was 88% (active). For the same compound, the growth inhibition ([4]; at 50.0 µM) was 98.2% (active), the growth inhibition ([4]; at 100.0 µM) was 53% and the growth inhibition ([5]; at 1.2 µM) was 11%. For the same compound, the growth inhibition ([5]; at 3.7 µM) was 9%, the growth inhibition [5, 16] was 5% and the growth inhibition ([5]; at 11.0 µM) was 15%. The growth inhibition ([5]; at 33.0 µM) was 39%, the growth inhibition [5, 17] was 80% (active) and the growth inhibition ([5]; at 50.0 µM) was 89.3% (active). It also gave a growth inhibition ([5]; at 100.0 µM) of 66%, a growth inhibition ([6]; at 1.2 µM) of 6% and a growth inhibition ([6]; at 3.7 µM) of 2%. The growth inhibition ([6]; at 11.0 µM) was 9%, the growth inhibition ([6]; at 33.0 µM) was 33% and the growth inhibition ([6]; at 100.0 µM) was 69%. The growth inhibition [7, 16] was 5%, the growth inhibition [7, 17] was 26% and the growth inhibition ([7]; at 50.0 µM) was 97.7% (active). For the same compound, the growth inhibition ([8]; at 1.2 µM) was 7%, the growth inhibition ([8]; at 3.7 µM) was 9% and the growth inhibition ([8]; at 11.0 µM) was 12%. It also gave a growth inhibition ([8]; at 33.0 µM) of 46%, a growth inhibition ([8]; at 100.0 µM) of 63% and a growth inhibition [9, 16] of 32%. For the same compound, the growth inhibition [9, 17] was 81% (active), the growth inhibition ([9]; at 50.0 µM) was 78.2% (active) and the growth inhibition ([10]; at 1.2 µM) was 5%. For the same compound, the growth inhibition ([10]; at 3.7 µM) was 3%, the growth inhibition [10, 16] was 0% and the growth inhibition ([10]; at 11.0 µM) was 8%. For the same compound, the growth inhibition ([10]; at 33.0 µM) was 27%, the growth inhibition [10, 17] was 96% (active) and the growth inhibition ([10]; at 50.0 µM) was 92.1% (active). It also gave a growth inhibition ([10]; at 100.0 µM) of 43%, a growth inhibition ([11]; at 1.2 µM) of 3% and a growth inhibition ([11]; at 3.7 µM) of 3%. For the same compound, the growth inhibition ([11]; at 11.0 µM) was 6%, the growth inhibition ([11]; at 33.0 µM) was 36% and the growth inhibition ([11]; at 100.0 µM) was 73% (active). It also gave a growth inhibition ([15]; at 1.2 µM) of 4%, a growth inhibition ([15]; at 3.7 µM) of 4% and a growth inhibition ([15]; at 11.0 µM) of 7%. For the same compound, the growth inhibition ([15]; at 33.0 µM) was 29%, the growth inhibition ([15]; at 100.0 µM) was 51% and the growth inhibition [13, 16] was -1%. The growth inhibition [13, 17] was 74% (active), the growth inhibition ([13]; at 50.0 µM) was 96.3% (active) and the growth inhibition ([14]; at 1.2 µM) was 12%. The growth inhibition ([14]; at 3.7 µM) was 13%, the growth inhibition ([14]; at 11.0 µM) was 21% and the growth inhibition ([14]; at 33.0 µM) was 35%. It also gave a growth inhibition ([14]; at 100.0 µM) of 58%.
